Consider 16 molecules from PubChem BioAssay (Tox21).

Experiment [1] is described as follows: qHTS RealTime-Glo MT Cell Viability Assay in HepG2 cells - 40 hour (AID 1224870). Also: nearly all actives have a fitted effect of over 50% in size. Put shortly: (§1)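 HepG2 cells (600/well) mixed with RealTime-Glo MT reagent, settled 5 h at 37 C/5% CO2 before compound addition. Nonlytic NanoLuc luminescence from viable-cell prosubstrate reduction read repeatedly during 40 h treatment at 37 C.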
(In general: Quantitative high-throughput screening tests each substance at several concentrations.)

A short description of experiment [2]: qHTS RealTime-Glo MT Cell Viability Assay in HEK293 cells - 16 hour (AID 1224872). Also: nearly all actives have a fitted effect of over 50% in size. Put shortly:
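Reads taken at 0, 8, 16, 24, 32 and 40 h from the same wells. HEK293 cells (600/well) carried RealTime-Glo reagents from seeding, with compound added after a 5 h settle at 37 C.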

Experiment [3] can be described thus: qHTS RealTime-Glo MT Cell Viability Assay in HepG2 cells - 8 hour (AID 1224873). Also: nearly all actives have a fitted effect of over 55% in size. Put shortly: as §1
Experiment [4] in a line: qHTS RealTime-Glo MT Cell Viability Assay in HEK293 cells - 40 hour (AID 1224874). Also: nearly all actives have a fitted effect of over 50% in size. The conditions noted are these: RealTime-Glo luminescence; max response: active compounds read low. Put shortly:
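600 cells/well were plated with the nonlytic NanoLuc/prosubstrate reagent, pre-incubated 5 h, then given 23 nL of compound in DMSO. Incubation at 37 C for 40 h, with luminescence from viable-cell-reduced substrate read repeatedly from 0 h.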

The nature of experiment [5]: A CellTox Green Cytotoxicity Assay to monitor cytotoxicity in HepG2 cells - 16 hour (AID 1224876). Also: nearly all actives have a fitted effect of over 45% in size. Put shortly: (§2)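 HepG2 cells, 600/well, preincubated 5 h with CellTox Green dye, then exposed to Tox21 compounds in DMSO at 37 C for up to 40 h. Dead-cell DNA fluorescence read at the indicated time point.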
Experiment [6] in a line: qHTS RealTime-Glo MT Cell Viability Assay in HepG2 cells - 32 hour (AID 1224877). Also: nearly all actives have a fitted effect of over 55% in size. Put shortly: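 HepG2 suspension premixed with RealTime-Glo reagents is plated at 600 cells per well and left 5 h at 37 C/5% CO2. Compounds in DMSO then go in, and bioluminescence reflecting viable cell number is recorded over 40 h.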
A short description of experiment [7]: A CellTox Green Cytotoxicity Assay to monitor cytotoxicity in HepG2 cells - 24 hour (AID 1224878). Also: nearly all actives have a fitted effect of over 45% in size. Put shortly:
as §2

Experiment [8] can be described thus: A CellTox Green Cytotoxicity Assay to monitor cytotoxicity in HepG2 cells - 40 hour (AID 1224879). Also: nearly all actives have a fitted effect of over 40% in size. Put shortly:
as §2

Experiment [9] is described as follows: A CellTox Green Cytotoxicity Assay to monitor cytotoxicity in HEK293 cells - 24 hour (AID 1224875). Also: nearly all actives have a fitted effect of over 45% in size. Put shortly: (§3)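 HEK293 cells, 600/well, were preincubated 5 hours and then exposed to compounds at 37 C for up to 40 hours. A cell-impermeant cyanine dye staining dead-cell DNA was read by fluorescence at 0, 8, 16, 24, 32 and 40 h time points.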
A short description of experiment [10]: A CellTox Green Cytotoxicity Assay to monitor cytotoxicity in HEK293 cells - 40 hour (AID 1224871). Also: nearly all actives have a fitted effect of over 45% in size. Put shortly:
as §3

Inconclusive results are not listed. A number with no mark means an inactive call. Calls of active or inactive are those of the source. Calls follow the shape of the dose curve; as a rule, active = well fitted curve in the direction sought with a large enough effect in the repeat runs; inconclusive = weak or mixed curves; inactive = no such curve, though single readings can be large; an effect the other way counts as inactive or inconclusive.
% is scaled to controls: 0 for no effect and ±100 for the full control effect; potency is read from the fitted curve at half-maximal effect.

In the case of `COc1cc(NS(=O)(=O)c2ccc(N)cc2)nc(C)n1`, the Potency result in [1], in experiment [2], in experiment [3], in [5], in experiment [6] and in [7] was “inactive” each time. Moreover, in experiment [8], the Potency entry was “inactive”. The max response in experiment [4] was 9.67%.

Take `O=[N+]([O-])c1ccc2ncccc2c1`: the Potency entry in experiment [1], in experiment [2], in experiment [3], in experiment [9], in experiment [6] and in experiment [7] was “inactive” each time. Besides, the Potency result in experiment [8] was “inactive”. In experiment [4], the max response is 2.13%.

On to `CCCCCCCC(=O)OCCCCCC`, for which the Potency entry in experiment [1], in experiment [3], in experiment [9], in experiment [5], in experiment [6] and in experiment [7] was “inactive” in each case. Besides, in [8], the Potency entry was “inactive”. Moreover, the Potency in experiment [4] was 3.47 µM (active).

`C[C@@H]1[C@H](O)[C@@H](C)/C=C/C=C\C=C\C=C\C=C\C=C\C=C\[C@H](O[C@@H]2O[C@H](C)[C@@H](O)[C@H](N)[C@@H]2O)C[C@@H]2O[C@](O)(C[C@@H](O)C[C@@H](O)[C@H](O)CC[C@@H](O)C[C@@H](O)CC(=O)O[C@H]1C)C[C@H](O)[C@H]2C(=O)O` (stereo in doubt): the Potency result in [1], in [2], in experiment [3], in experiment [5], in experiment [6] and in experiment [7] was “inactive” each time. In [8], the Potency entry is “inactive”. Moreover, the max response in experiment [4] was -0.557%.

For `O=C(/C=C/c1ccc([N+](=O)[O-])cc1)c1ccccc1`, the Potency in [10] is 17.4 µM (active); in [2], 24.6 µM (active); in experiment [4] it was 24.6 µM (active); in experiment [5], 21.9 µM (active); in experiment [7] it was 21.9 µM (active); in experiment [8], 21.9 µM (active). Further, the Potency entry in experiment [3] is “inactive”.

`CC(C)N(C)C`: the Potency entry in experiment [1], in [2], in experiment [3], in [9], in [5] and in [6] was “inactive” throughout. Besides, the Potency entry in [8] is “inactive”. Moreover, the max response in experiment [4] was 0.0453%.

Regarding `CCSC(=O)N(CC)CC`, the Potency result in experiment [1], in experiment [2], in experiment [3], in [9], in experiment [5] and in experiment [6] was “inactive” throughout. Moreover, the Potency entry in [8] is “inactive”. In addition, in [4], the max response was 0.524%.

As to `CC(=O)OCCC(C)CC(C)(C)C` (centres undefined), the Potency entry in experiment [1], in experiment [2], in experiment [3], in experiment [5], in [6] and in experiment [7] was “inactive” throughout. Further, the Potency result in experiment [8] was “inactive”.

Consider `COc1cc(C(C)=O)ccc1OCCCN1CCC(c2noc3cc(F)ccc23)CC1`, for which the Potency entry in experiment [1], in [3] and in [5] was “inactive” in each case. In addition, the Potency in [2] was 7.56 µM (active); in experiment [4], 10.7 µM (active).

Turning to `O[C@@H](CNC[C@H](O)[C@H]1CCc2cc(F)ccc2O1)[C@@H]1CCc2cc(F)ccc2O1`, the Potency in [1] was 15.1 µM (active); in experiment [2], 19 µM (active); in [3], 21.3 µM (active); in [4], 19 µM (active); in [9] it was 26.8 µM (active); in [5], 16.9 µM (active). Besides, the Potency in experiment [6] is 15.1 µM (active); in experiment [8], 10.7 µM (active).

For `CC(C)(O)c1coc(S(=O)(=O)NC(=O)Nc2c3c(cc4c2CCC4)CCC3)c1`, the Potency entry in experiment [1], in [2], in experiment [3], in experiment [9] and in experiment [6] was “inactive” each time. The max response in [4] was 21.1%.

For `O=C1c2ccccc2C(=O)c2c(O)ccc(O)c21`, the Potency entry in experiment [1], in [2], in experiment [3] and in [6] was “inactive” each time. The max response in experiment [4] is 5.32%. In addition, the Potency in experiment [5], in experiment [7] and in experiment [8] was 24.5 µM (active) throughout.

With `O=C(O)CCS`, the Potency result in experiment [1], in experiment [2], in experiment [3], in [9], in [5] and in [6] was “inactive” in each case. Further, the Potency result in experiment [8] is “inactive”. In addition, in [4], the max response is 7.66%.

On to `CN1C(CSCC(F)(F)F)Nc2cc(Cl)c(S(N)(=O)=O)cc2S1(=O)=O` (centres undefined), for which the Potency result in [1], in [3], in experiment [9], in [5], in experiment [6] and in experiment [7] was “inactive” each time. Besides, the Potency result in experiment [8] is “inactive”. Moreover, the Potency in [2] was 19 µM (active); in experiment [4], 21.3 µM (active).

On to `CC/C=C\C/C=C\C/C=C\CCCCCCCC(=O)OCC`, for which the Potency entry in experiment [1], in experiment [2], in [3], in experiment [6], in [7] and in experiment [8] was “inactive” each time. For the same molecule, in experiment [4], the max response is -15.2%.

As to `COC(=O)C1=C(C)NC(C)=C(C(=O)OC(C)(C)CN(C)CCC(c2ccccc2)c2ccccc2)C1c1cccc([N+](=O)[O-])c1` (centres undefined), the Potency result in experiment [10], in [2], in experiment [9], in [5] and in experiment [8] was “inactive” throughout. Besides, in experiment [4], the max response was -18%.
